This is a sample that favours compounds with a hit; in the whole collection about 22% have one here.
Measles CPE: protection of cells from measles virus; Measles virus-infected cells, CPE protection, absorbance; protection (pct of control), % at 4 µM; 140,000 compounds, 1.5% hits; AID 841; in the data active = protection mostly above about 24%, no sharp cut-off; inactive = mostly below about 26%
CYP2C9 act: activators of human CYP2C9; 96,000 compounds, 1.4% hits; activation factor at 5 µM; P11712; recombinant CYP2C9, luciferin-H conversion, luminescence; active compounds read high; factor 1 = untreated enzyme, 0 = blocked; AID 1024;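 active = activation factor of 2 or more for CYP2C9 at a 5 µM dose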
Target sequence (P11712 whole entry, looked up): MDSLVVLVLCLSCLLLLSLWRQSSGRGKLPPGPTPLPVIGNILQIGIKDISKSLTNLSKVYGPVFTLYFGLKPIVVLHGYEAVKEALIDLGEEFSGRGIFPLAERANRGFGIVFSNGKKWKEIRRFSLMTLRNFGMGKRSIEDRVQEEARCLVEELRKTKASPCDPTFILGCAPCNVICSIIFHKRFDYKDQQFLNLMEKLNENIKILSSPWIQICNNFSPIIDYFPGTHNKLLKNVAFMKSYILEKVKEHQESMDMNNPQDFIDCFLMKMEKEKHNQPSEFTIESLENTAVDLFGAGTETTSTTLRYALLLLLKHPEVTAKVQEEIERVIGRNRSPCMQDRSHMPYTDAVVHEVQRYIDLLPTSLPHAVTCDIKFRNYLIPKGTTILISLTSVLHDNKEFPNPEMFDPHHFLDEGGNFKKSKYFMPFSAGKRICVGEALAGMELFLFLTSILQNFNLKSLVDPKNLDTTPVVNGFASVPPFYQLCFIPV
CYP2C19 inhib: blocks human cytochrome P450 2C19 | CYP2C19 Supersomes, luciferin-H EGE luminescence, 30 min | inhibition, % at 5 µM | 96,000 compounds, 21% hits;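 active = CYP2C19 inhibition above a set limit at 5 µM in the primary screen, cut at about 50% in these data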
CYP2C9 inh: human CYP2C9 inhibition | CYP2C9 Supersomes, luciferin-H conversion, luminescence | inhibition, % at 5 µM | 96,000 compounds, 20% hits | AID 777;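 active = blocking of liver enzyme CYP2C9 beyond about 50% at 5 µM, limit read from the data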
CYP2C19 activ: increases human CYP2C19 enzyme activity; P33261; recombinant CYP2C19, luciferin-H EGE luminescence; active compounds read high; 0 = fully inhibited enzyme, 1 = untreated enzyme; 96,000 tested, under 10 active; AID 1025; activation factor at 5 µM;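 active = activation factor of at least 2 at 5 µM in the primary screen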
Hits are given with their value; n = inactive; x = no result shown.

SMILES | Measles CPE | CYP2C9 act | CYP2C19 inhib | CYP2C9 inh | CYP2C19 activ
O=C(N/N=C\c1cn(-c2ccccc2)nc1-c1ccccc1)c1ccc2c(c1)OCO2 | n | n | 54 | 65 | n
COC(=O)CSC1=C(C#N)C(c2cccc(OC)c2)CC(=O)N1 (centres undefined) | n | n | 71 | 75 | n
CSc1cc(/C=N/O)c(SC)s1 | n | n | 66 | n | n
O=C1c2ccccc2C(=O)N1CCc1csc(-c2ccc(F)cc2)n1 | n | n | 100 | n | n
O=C(Nc1cc(Cl)ccn1)C1CCN(S(=O)(=O)c2cccs2)CC1 | n | n | n | n | n
CCc1ccc(C2CC(=O)NC(SCC(=O)OC(C)C)=C2C#N)cc1 (centres undefined) | n | n | 87 | 93 | n
Cc1nnc2c(NC(C)C)nc3ccccc3n12 | n | n | n | n | n
Brc1ccccc1C1=Nn2c(nnc2-c2ccccc2)SC1 | n | n | 89.7 | 62.5 | n
Cc1cc(NC(=O)C2CCCCC2)ccc1NC(=O)c1ccccc1Cl | n | x | x | x | x
Cc1cccc(N2CCN(Cc3ccoc3)CC2)c1C | n | n | n | n | n
CC(=O)c1cccc(NC(=O)Cc2coc3cc4c(cc23)CCC4)c1 | n | x | x | x | x
CCn1c(SCC(=O)NCc2ccccc2)nc2ccccc2c1=O | n | n | n | n | n
O=C(C(Cc1ccccc1)n1cccc1)N1CCc2ccccc21 (centres undefined) | n | n | n | n | n
Cc1ccc2[nH]c(=O)c(C(c3nnnn3C3CCCC3)N(Cc3cccnc3)Cc3ccco3)cc2c1 (centres undefined) | n | n | n | n | n
Cc1cccc(C(=O)N2CC3(C)CC2CC(C)(C)C3)c1 (centres undefined) | n | x | x | x | x
Clc1ccc(SCCn2ccnc2)cc1 | n | n | 90 | 60 | n
COc1cc2c(-c3ccc(O)cc3)nc3c(c(C)nn3-c3ccccc3)c2cc1OC | n | x | x | x | x
Cc1ccc(S(=O)(=O)NCCc2ccncc2)cc1 | n | n | 97 | 51 | n
CC1(C)CC2CC(C)(CN2C(=O)CCCN2C(=O)c3ccccc3C2=O)C1 (centres undefined) | n | n | 86.4 | n | n
O=C(NCc1ccccn1)c1ccc(Cn2cc(Br)cn2)o1 | n | n | n | n | n
CC(=O)Nc1cc(C(F)(F)F)ccc1Oc1cccc(Br)c1 | n | n | 98 | 58 | n
NC(=O)CNC(=O)C1CCCc2c1[nH]c1ccc(Cl)cc21 (centres undefined) | n | n | n | 50 | n
Cc1ccc(S(=O)(=O)N2CCOCC2)cc1NC(=O)c1cc2c(s1)CCC2 | n | n | 52 | 64 | n
O=C(COC(=O)C1(c2ccccc2F)CCCC1)N1CCOCC1 | n | n | n | n | n
COc1ccc(NC(=O)C2CCCN(S(=O)(=O)c3cnc[nH]3)C2)cc1 (centres undefined) | n | n | n | 62 | n
SMILES | Measles CPE | CYP2C9 act | CYP2C19 inhib | CYP2C9 inh | CYP2C19 activ
CN(C)S(=O)(=O)c1ccc(N2CCCC2)c(C(=O)Nc2nc3ccccc3s2)c1 | n | x | x | x | x
COc1ccc(NS(=O)(=O)c2ccc(N/N=C(\C)c3ccncc3)c([N+](=O)[O-])c2)cc1 | n | x | x | x | x
Cc1ccc(C)n1-c1ncn[nH]1 | n | n | n | n | n
COc1cccc2cc(C(=O)NCc3ccco3)c(=Nc3ccc(C(=O)O)cc3)oc12 | n | n | n | n | n
Cc1ccc(Oc2ccccc2/C=C2\SC(=O)N(C)C2=O)cc1 | n | n | 51 | n | n
O=S(=O)(c1cccc(-c2csc(-c3ccccc3)n2)c1)N1CCOCC1 | n | n | n | 61 | n
COc1ccc(NC(=O)c2ccccc2NC(=O)NC2CCCCC2)cc1 | n | n | n | n | n
COCCn1c(SCc2ccc(C(=O)OC)o2)nnc1-c1c[nH]c2ccccc12 | n | n | 74 | 68 | n
COc1cccc(C(N)CC(=O)O)c1 (centres undefined) | x | n | n | n | n
COC(=O)C1=C(C(=O)c2ccc(C)cc2)C(c2ccc(OC)c(OC)c2)n2nnnc2N1 (centres undefined) | n | n | n | n | n
CCOc1ccc2[nH]c(=O)c(CN(Cc3cccs3)Cc3nnnn3C(C)(C)C)cc2c1 | n | n | n | n | n
O=S(=O)(Nc1cnc2ccccc2c1)N1CCCCCC1 | n | n | 57 | n | n
COc1cccc(-c2nc3n(n2)C(c2ccc4c(c2)OCO4)C(C(N)=O)=C(C)N3)c1 (centres undefined) | 35 | n | n | n | n
Cc1nn(-c2ccccc2)c(Cl)c1C(=O)NCC(C)C | n | n | 69.3 | 63.4 | n
Cc1ccc(O)c(NC(=O)c2cccc(S(=O)(=O)N3CCCCC3)c2)c1 | n | n | 58.7 | 52.7 | n
CN(C)S(=O)(=O)Oc1cccc(C(=O)Nc2cccc(Cl)c2)c1 | n | n | 70 | 82 | n
Cc1cc(C(=O)CSc2nnnn2-c2ccccc2)c(C)n1-c1ccc2c(c1)OCO2 | n | x | x | x | x
CS(=O)(=O)c1cc([N+](=O)[O-])c(Sc2nc3ccccc3[nH]2)c([N+](=O)[O-])c1 | n | n | 68.8 | n | n
O=C(NCc1ccccc1)NC1(C(=O)N2CCN(c3ccccc3)CC2)CCCCC1 | n | n | 57.3 | n | n
COCCn1c(C)cc(C(=O)COC(=O)c2cc3c(s2)CCC3)c1C | n | n | 57 | n | n
CC(C)C(NC(=O)OCc1ccccc1)C(=O)NCc1ccc(C(=O)O)cc1 (centres undefined) | n | x | x | x | x
COC(=O)Oc1ccc(/C=N/NC(=O)CSCc2ccccc2Br)cc1OC | n | n | 56.5 | 67.4 | n
Cc1ccc2c(c1)sc[n+]2Cc1ccccc1 | n | n | 65.7 | 68.2 | n
Cn1c(=O)c(C(=S)NC(=O)C2CC2)c(N)n(Cc2ccccc2)c1=O | n | n | n | n | n
CCc1nc2ccc(F)cc2c(C(=O)NC2CCCCC2C)c1C (centres undefined) | n | n | n | 76.9 | n
SMILES | Measles CPE | CYP2C9 act | CYP2C19 inhib | CYP2C9 inh | CYP2C19 activ
Cc1ccc(Cn2cccc(NC(=O)c3ccco3)c2=O)cc1 | n | n | 72.5 | 59.8 | n
CN(CCCNC(=O)c1cccn2c(=O)c3ccccc3nc12)Cc1ccccc1 | n | n | n | n | n
COc1ccccc1Oc1c(C)oc2cc(OC(=O)c3ccco3)ccc2c1=O | n | n | n | n | n
COc1cc(S(=O)(=O)NCc2ccccc2)ccc1Br | n | x | x | x | x
CCN(CC)C(=O)Cn1cnc2c1c(=O)n(C)c(=O)n2C | 43.7 | n | n | n | n
Cc1cc(C)nc(SCC(=O)NC2=NN=C(c3ccc(Br)cc3)CS2)n1 | n | 2.1 | n | n | n
CC(OC(=O)c1nsc(Cl)c1Cl)C(=O)NC(C)(C)C (centres undefined) | n | x | x | x | x
O=C(CC(C(=O)O)C1CCCO1)NCc1ccccc1 (centres undefined) | n | n | n | n | n
CC(=O)N1CCN(S(=O)(=O)c2ccc(C)cc2)C1c1ccc(N(C)C)cc1 (centres undefined) | n | n | n | n | n
COC(=O)c1ccc(NC(=O)C(=O)NCC2CCCO2)cc1 (centres undefined) | n | x | x | x | x
Nc1nnc(Cc2c[nH]c3ccccc23)s1 | n | n | n | n | n

Source: PubChem BioAssay
